Data as given in PubChem BioAssay AID1159580 (chemical genetic matrix, 2015).
The campaign covered roughly 5,500 compounds. About 2,000 (36%) were called active. Not shown: some 18% with an inconclusive outcome. Cut-off read from the data, not from the text of the source: active = normalized growth mostly below about 0.91 (no sharp cut-off); inconclusive = no clear call, values can overlap the other calls; inactive = mostly above about 0.92. The list shows a part of the results.

Test: chemical genetic growth profiling, strain panel (AID 1159580);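 note: tested at 20 µM; growth read once vehicle control cultures reached saturation at 30 °C; 1 = growth at the plate median or of vehicle wells; lower values mean less growth of the strain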
Settings: S. cerevisiae deletion strains, growth OD

Measured: normalized growth

CC(C)CCCC(C)N (configuration not stated)
inactive: locus YAL021C, strain ccr4, active compounds read low 1.03 | locus YAL026C, strain drs2, active compounds read low 1.02 | locus YAL030W, strain snc1, active compounds read low 1.02 | locus YBL061C, strain skt5, active compounds read low 1.02 | locus YBR009C, strain hhf1, active compounds read low 1.02 | locus YBR023C, strain chs3, active compounds read low 1.03 | locus YBR171W, strain sec66, active compounds read low 1.05 | locus YBR231C, strain swc5, active compounds read low 1.02 | locus YBR279W, strain paf1, active compounds read low 1.02 | locus YCL011C, strain gbp2, active compounds read low 1.04 | locus YCL016C, strain dcc1, active compounds read low 1.02 | locus YCL061C, strain MRC1, active compounds read low 1.01 | locus YCL069W, strain vba3, active compounds read low 1.03 | locus YCR088W, strain abp1, active compounds read low 1.03 | locus YDL005C, strain med2, active compounds read low 1.04 | locus YDL040C, strain nat1, active compounds read low 1.02 | locus YDR001C, strain nth1, active compounds read low 1.02 | locus YDR069C, strain doa4, active compounds read low 1.04 | locus YDR137W, strain rgp1, active compounds read low 0.99 | locus YDR159W, strain sac3, active compounds read low 0.97 | locus YDR195W, strain ref2 1.03 | locus YDR297W, strain sur2, active compounds read low 1.02 | locus YDR334W, strain swr1, active compounds read low 1.03 | locus YDR335W, strain msn5, active compounds read low 1.04 | locus YDR392W, strain spt3, active compounds read low 0.963 | locus YEL003W, strain gim4, active compounds read low 1.02 | locus YEL037C, strain rad23, active compounds read low 1.04 | locus YEL061C, strain CIN8 (second series), active compounds read low 1.01 | locus YER015W, strain faa2, active compounds read low 1.02 | locus YER016W, strain bim1, active compounds read low 1.05 | locus YER111C, strain swi4, active compounds read low 1.04 | locus YER155C, strain BEM2 (second series), active compounds read low 1.03 | locus YFR010W, strain ubp6, active compounds read low 1.01 | locus YGL167C, strain pmr1, active compounds read low 1.03 | locus YGL173C, strain kem1, active compounds read low 1.01 | locus YGL227W, strain vid30, active compounds read low 1.04 | locus YGL240W, strain doc1, active compounds read low 0.983 | locus YGL253W, strain hxk2, active compounds read low 1.04 | locus YHR013C, strain ard1, active compounds read low 1.03 | locus YHR027C, strain rpn1, active compounds read low 1.02 | locus YHR142W, strain chs7, active compounds read low 1.05 | locus YJL092W, strain hpr5, active compounds read low 1.02 | locus YJL095W, strain BCK1 (second series), active compounds read low 1.03 | locus YJL115W, strain asf1, active compounds read low 1.03 | locus YJL129C, strain trk1, active compounds read low 1.04 | locus YJL154C, strain vps35, active compounds read low 1.03 | locus YJL164C, strain tpk1, active compounds read low 1.03 | locus YJL166W, strain qcr8, active compounds read low 1.02 | locus YJL187C, strain SWE1, active compounds read low 1.02 | locus YKL160W, strain elf1, active compounds read low 1.03 | locus YKR026C, strain gcn3, active compounds read low 1.02 | locus YKR091W, strain srl3, active compounds read low 1.01 | locus YLL001W, strain dnm1, active compounds read low 1 | locus YLL026W, active compounds read low 1.01 | locus YLL041C, strain sdh2, active compounds read low 1.03 | locus YLR027C, strain aat2, active compounds read low 1.03 | locus YLR221C, strain rsa3, active compounds read low 1.01 | locus YLR258W, strain gsy2, active compounds read low 1.01 | locus YLR262C, strain YPT6 (second series), active compounds read low 0.999 | locus YLR320W, strain mms22, active compounds read low 0.977 | locus YLR342W, strain FKS1, active compounds read low 1.03 | locus YLR357W, strain rsc2, active compounds read low 1.06 | locus YLR370C, strain arc18, active compounds read low 1.03 | locus YLR384C, strain iki3, active compounds read low 1.03 | locus YML120C, strain ndi1, active compounds read low 1.02 | locus YMR058W, strain fet3, active compounds read low 1.01 | locus YMR125W, strain sto1, active compounds read low 1.04 | locus YMR129W, active compounds read low 1.02 | locus YMR205C, strain PFK2, active compounds read low 1.01 | locus YMR231W, strain pep5, active compounds read low 1.03 | locus YNL071W, strain lat1, active compounds read low 1.03 | locus YNL209W, strain ssb2, active compounds read low 1.03 | locus YNL248C, strain rpa49, active compounds read low 1.07 | locus YNL322C, strain KRE1 (second series), active compounds read low 1.04 | locus YNR049C, strain mso1, active compounds read low 1.03 | locus YOR001W, strain rrp6, active compounds read low 1.02 | locus YOR070C, strain gyp1, active compounds read low 1.02 | locus YOR080W, strain dia2, active compounds read low 1.03 | locus YOR083W, strain WHI5, active compounds read low 0.968 | locus YOR106W, strain vam3, active compounds read low 1.04 | locus YOR265W, strain rbl2, active compounds read low 1.02 | locus YOR270C, strain vph1, active compounds read low 1.14 | locus YOR290C, strain snf2, active compounds read low 1.03 | locus YPL051W, strain arl3, active compounds read low 1.02 | locus YPL078C, strain atp4, active compounds read low 1.04 | locus YPL106C, strain sse1, active compounds read low 1.05 | locus YPL240C, strain hsp82, active compounds read low 1.03
